Read-outs that look alike come from different tables or passages of the source.
Tests used:
FGFR1 = conditions: concentration: 1 μM, replicates: in singlicate; n = 1
FGFR2 = conditions: concentration: 1 μM, replicates: in singlicate; n = 1
FGFR3 = conditions: concentration: 1 μM, replicates: in singlicate; n = 1
FGFR4 = conditions: concentration: 1 μM, replicates: in singlicate; n = 1
FGR = conditions: concentration: 1 μM, replicates: in singlicate; n = 1
FLT1 = conditions: concentration: 1 μM, replicates: in singlicate; n = 1
FLT3-autoinhibited = conditions: concentration: 1 μM, replicates: in singlicate; n = 1
FLT3 = conditions: concentration: 1 μM, replicates: in singlicate; n = 1
FLT4 = conditions: concentration: 1 μM, replicates: in singlicate; n = 1
FRK = conditions: concentration: 1 μM, replicates: in singlicate; n = 1
FYN = conditions: concentration: 1 μM, replicates: in singlicate; n = 1
GAK = conditions: concentration: 1 μM, replicates: in singlicate; n = 1
GCN2(Kin.Dom.2,S808G) = tested on: T1, GCN2(Kin.Dom.2,S808G); conditions: concentration: 1 μM, replicates: in singlicate; n = 1
T1 construct: gene EIF2AK4

GRK1 = conditions: concentration: 1 μM, replicates: in singlicate; n = 1
GRK2 = tested on: T2, GRK2; conditions: concentration: 1 μM, replicates: in singlicate; n = 1
T2 construct: gene ADRBK1

GRK3 = tested on: T3, GRK3; conditions: concentration: 1 μM, replicates: in singlicate; n = 1
T3 construct: gene ADRBK2

GRK4 = conditions: concentration: 1 μM, replicates: in singlicate; n = 1
GRK7 = conditions: concentration: 1 μM, replicates: in singlicate; n = 1
GSK3A = conditions: concentration: 1 μM, replicates: in singlicate; n = 1
GSK3B = conditions: n = 1
[1] = concentration: 1 μM, replicates: in singlicate
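Further: KINOMEscan kinase panel screen.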

## COc1ccc(CNC(=O)NC2CCN(c3ccnc(Nc4ccc(F)cc4)n3)CC2)cc1 [GSK1379788]
FGFR1
  %Inh: 0%
FGFR2
  %Inh: 0%
FGFR3
  %Inh: 8%
FGFR4
  %Inh: 0%
FGR
  %Inh: 19%
FLT1
  %Inh: 16%
FLT3-autoinhibited
  %Inh: 0%
FLT3
  %Inh: 0%
FLT4
  %Inh: 0%
FRK
  %Inh: 0%
FYN
  %Inh: 8%
GAK
  %Inh: 0%
GCN2(Kin.Dom.2,S808G)
  %Inh: 0%
GRK1
  %Inh: 0%
GRK2
  %Inh: 0%
GRK3
  %Inh: 57%
GRK4
  %Inh: 0%
GRK7
  %Inh: 0%
GSK3A
  %Inh: 2%
GSK3B; [1]
  %Inh: 0%

## CC(C)(C)c1ccc2nccc(Nc3cccc(O)c3)c2c1 [GW856795]
FGFR1
  %Inh: 0%
FGFR2
  %Inh: 0%
FGFR3
  %Inh: 0%
FGFR4
  %Inh: 0%
FGR
  %Inh: 54%
FLT1
  %Inh: 0%
FLT3-autoinhibited
  %Inh: 64%
FLT3
  %Inh: 10%
FLT4
  %Inh: 0%
FRK
  %Inh: 84%
FYN
  %Inh: 71%
GAK
  %Inh: 62%
GCN2(Kin.Dom.2,S808G)
  %Inh: 15%
GRK1
  %Inh: 9%
GRK2
  %Inh: 39%
GRK3
  %Inh: 0%
GRK4
  %Inh: 16%
GRK7
  %Inh: 17%
GSK3A
  %Inh: 0%
GSK3B; [1]
  %Inh: 9%

## Cl.Cl.NCC(C(=O)Nc1cc(Br)c(-c2ccnc3[nH]ccc23)s1)c1ccccc1 (centres unmarked) [GSK1269851]
FGFR1
  %Inh: 30%
FGFR2
  %Inh: 8%
FGFR3
  %Inh: 27%
FGFR4
  %Inh: 44%
FGR
  %Inh: 55%
FLT1
  %Inh: 16%
FLT3-autoinhibited
  %Inh: 20%
FLT3
  %Inh: 86%
FLT4
  %Inh: 0%
FRK
  %Inh: 12%
FYN
  %Inh: 30%
GAK
  %Inh: 83%
GCN2(Kin.Dom.2,S808G)
  %Inh: 0%
GRK1
  %Inh: 56%
GRK2
  %Inh: 13%
GRK3
  %Inh: 62%
GRK4
  %Inh: 86%
GRK7
  %Inh: 13%
GSK3A
  %Inh: 0%
GSK3B; [1]
  %Inh: 7%

## Cl.Cl.NCC(NC(=O)c1cc(-c2ccccc2)c(-c2ccnc3[nH]ccc23)s1)c1ccccc1 (centres unmarked) [GSK1321561]
FGFR1
  %Inh: 15%
FGFR2
  %Inh: 14%
FGFR3
  %Inh: 19%
FGFR4
  %Inh: 0%
FGR
  %Inh: 35%
FLT1
  %Inh: 10%
FLT3-autoinhibited
  %Inh: 0%
FLT3
  %Inh: 0%
FLT4
  %Inh: 2%
FRK
  %Inh: 72%
FYN
  %Inh: 59%
GAK
  %Inh: 86%
GCN2(Kin.Dom.2,S808G)
  %Inh: 0%
GRK1
  %Inh: 9%
GRK2
  %Inh: 0%
GRK3
  %Inh: 15%
GRK4
  %Inh: 0%
GRK7
  %Inh: 25%
GSK3A
  %Inh: 31%
GSK3B; [1]
  %Inh: 26%

## Nc1ncnc2c1nc(-c1ccccc1)n2-c1ccccc1 [SKF-97293]
FGFR1
  %Inh: 12%
FGFR2
  %Inh: 20%
FGFR3
  %Inh: 0%
FGFR4
  %Inh: 0%
FGR
  %Inh: 31%
FLT1
  %Inh: 9%
FLT3-autoinhibited
  %Inh: 14%
FLT3
  %Inh: 20%
FLT4
  %Inh: 0%
FRK
  %Inh: 0%
FYN
  %Inh: 0%
GAK
  %Inh: 1%
GCN2(Kin.Dom.2,S808G)
  %Inh: 0%
GRK1
  %Inh: 36%
GRK2
  %Inh: 0%
GRK3
  %Inh: 13%
GRK4
  %Inh: 13%
GRK7
  %Inh: 43%
GSK3A
  %Inh: 0%
GSK3B; [1]
  %Inh: 40%

## CC(=O)Nc1nc2cnc(Nc3cc(NC(=O)c4cccc(C5(C#N)CC5)c4Cl)ccc3C)nc2s1
FGFR1
  %Inh: 2%
FGFR2
  %Inh: 15%
FGFR3
  %Inh: 0%
FGFR4
  %Inh: 0%
FGR
  %Inh: 52%
FLT1
  %Inh: 44%
FLT3-autoinhibited
  %Inh: 0%
FLT3
  %Inh: 0%
FLT4
  %Inh: 60%
FRK
  %Inh: 93.2%
FYN
  %Inh: 50%
GAK
  %Inh: 0%
GCN2(Kin.Dom.2,S808G)
  %Inh: 19%
GRK1
  %Inh: 6%
GRK2
  %Inh: 0%
GRK3
  %Inh: 14%
GRK4
  %Inh: 14%
GRK7
  %Inh: 15%
GSK3A
  %Inh: 0%
GSK3B; [1]
  %Inh: 0%

## Cc1cccc(NC(=O)Nc2ccc(Oc3ncnc4ccn(C)c34)cc2)c1
FGFR1
  %Inh: 0%
FGFR2
  %Inh: 0%
FGFR3
  %Inh: 0%
FGFR4
  %Inh: 0%
FGR
  %Inh: 0%
FLT1
  %Inh: 99.3%
FLT3-autoinhibited
  %Inh: 64%
FLT3
  %Inh: 100%
FLT4
  %Inh: 73%
FRK
  %Inh: 10%
FYN
  %Inh: 0%
GAK
  %Inh: 0%
GCN2(Kin.Dom.2,S808G)
  %Inh: 0%
GRK1
  %Inh: 4%
GRK2
  %Inh: 0%
GRK3
  %Inh: 0%
GRK4
  %Inh: 0%
GRK7
  %Inh: 0%
GSK3A
  %Inh: 0%
GSK3B; [1]
  %Inh: 0%

## O=C(Nc1n[nH]c2nc(-c3ccc(O)cc3)ccc12)C1CC1 [SB-710363]
FGFR1
  %Inh: 0%
FGFR2
  %Inh: 0%
FGFR3
  %Inh: 0%
FGFR4
  %Inh: 0%
FGR
  %Inh: 11%
FLT1
  %Inh: 16%
FLT3-autoinhibited
  %Inh: 18%
FLT3
  %Inh: 82%
FLT4
  %Inh: 0%
FRK
  %Inh: 0%
FYN
  %Inh: 0%
GAK
  %Inh: 8%
GCN2(Kin.Dom.2,S808G)
  %Inh: 0%
GRK1
  %Inh: 34%
GRK2
  %Inh: 0%
GRK3
  %Inh: 16%
GRK4
  %Inh: 20%
GRK7
  %Inh: 13%
GSK3A
  %Inh: 98.8%
GSK3B; 1 µM
  %Inh: 95.6%

## COc1ccc(Nc2nccc(NCCNC(=O)c3cc4ccccc4s3)n2)cc1 [GSK1379896]
FGFR1
  %Inh: 0%
FGFR2
  %Inh: 0%
FGFR3
  %Inh: 5%
FGFR4
  %Inh: 9%
FGR
  %Inh: 1%
FLT1
  %Inh: 19%
FLT3-autoinhibited
  %Inh: 0%
FLT3
  %Inh: 0%
FLT4
  %Inh: 10%
FRK
  %Inh: 0%
FYN
  %Inh: 33%
GAK
  %Inh: 42%
GCN2(Kin.Dom.2,S808G)
  %Inh: 3%
GRK1
  %Inh: 6%
GRK2
  %Inh: 3%
GRK3
  %Inh: 0%
GRK4
  %Inh: 0%
GRK7
  %Inh: 0%
GSK3A
  %Inh: 7%
GSK3B; [1]
  %Inh: 13%

## C[C@@H]1CC[C@@H](C(=O)Nc2ccccc2)CN1c1cc(-c2ccc3c(N)n[nH]c3c2)nc(N)n1 [GSK2286062]
FGFR1
  %Inh: 0%
FGFR2
  %Inh: 0%
FGFR3
  %Inh: 4%
FGFR4
  %Inh: 0%
FGR
  %Inh: 19%
FLT1
  %Inh: 0%
FLT3-autoinhibited
  %Inh: 0%
FLT3
  %Inh: 0%
FLT4
  %Inh: 0%
FRK
  %Inh: 0%
FYN
  %Inh: 25%
GAK
  %Inh: 19%
GCN2(Kin.Dom.2,S808G)
  %Inh: 0%
GRK1
  %Inh: 0%
GRK2
  %Inh: 0%
GRK3
  %Inh: 10%
GRK4
  %Inh: 0%
GRK7
  %Inh: 0%
GSK3A
  %Inh: 0%
GSK3B; [1]
  %Inh: 0%

From paper PMC5540273 (PLoS ONE, 2017)
